Assay results published in PubChem BioAssay (EPA / NIEHS).
Active and inactive are the calls of the source. How the source made its calls: active means hit-call score of the fitted dose curve at least 0.9, where 1 is the maximum; inactive means score below 0.9.

Columns and labels:
[1] = CEETOX_H295R_PROG: CeeTox H295R High-throughput Steroidogenesis Assay for Progesterone (PROG) (AID 2283442); details: actives raise or lower the signal;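 on AC50: human H295R adrenal cells primed with 10 µM forskolin before dosing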
Method in brief: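 Progesterone read-out: HPLC-MS/MS on MTBE extracts of conditioned medium after 48 h chemical exposure of forskolin-primed (10 uM, 48 h) H295R cells. Gain or loss of signal was fitted relative to DMSO baseline.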

[2] = read-out: Tumor necrosis factor receptor superfamily member 6 (Homo sapiens) (UniProt P25445); assay: LTEA_HepaRG_FAS: Life Technologies and Expression Analysis (LTEA) Assay for Fas cell surface death receptor (FAS) using HepaRG (AID 2283447); details: mRNA level, 48 h; actives raise or lower the signal
Method in brief: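 Differentiated HepaRG cells in serum-free induction medium were exposed 48 h to 8 half-log concentrations up to 100 uM in 0.5% DMSO, in duplicate. FAS mRNA was measured by qRT-PCR normalised to ACTB, GAPDH and POLR2A; bidirectional fit versus DMSO.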

[3] = read-out: Fatty acid synthase (Homo sapiens) (UniProt P49327); assay: LTEA_HepaRG_FASN: Life Technologies and Expression Analysis (LTEA) Assay for Fatty Acid Synthase (FASN) using HepaRG (AID 2283448); details: mRNA level, 48 h; actives raise or lower the signal;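 on AC50: differentiated human HepaRG liver cells in serum-free induction medium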
Method in brief: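 FASN transcript measured by TaqMan qRT-PCR, normalised to three housekeeping genes, after 48 h chemical exposure of HepaRG cells. Eight-point half-log series from 100 uM in 0.5% DMSO, duplicates; gain or loss fitted against vehicle.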

[4] = read-out: Cyclin Dependent Kinase Inhibitor 1A (CDKN1A), CDKN1A (gene 1026); assay: LTEA_HepaRG_CDKN1A: Life Technologies and Expression Analysis (LTEA) Assay for Cyclin Dependent Kinase Inhibitor 1A (CDKN1A) using HepaRG (AID 2283450); details: mRNA level, 48 h; actives raise or lower the signal
Method in brief: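 HepaRG, 48 h dosing, 8-pt half-log series from 100 uM top, 0.5% DMSO vehicle, duplicates. Readout: TaqMan qRT-PCR of CDKN1A transcript, housekeeping-normalized (ACTB, GAPDH, POLR2A). Up/down curve fit relative to DMSO.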

[5] = read-out: Cyclin D1 (CCND1), CCND1 (gene 595); assay: LTEA_HepaRG_CCND1: Life Technologies and Expression Analysis (LTEA) Assay for Cyclin D1 (CCND1) using HepaRG (AID 2283451); details: mRNA level, 48 h; actives raise or lower the signal;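 on AC50: differentiated human HepaRG liver cells in serum-free induction medium; TaqMan qRT-PCR transcript level normalised to ACTB GAPDH and POLR2A housekeeping genes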
Method in brief: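 qRT-PCR (Fluidigm 96.96 array) read-out of transcript level, housekeeping-normalized (ACTB/GAPDH/POLR2A). HepaRG cells, 48 h chemical exposure, 8-point half-log series from 100 uM, 0.5% DMSO vehicle; gain or loss relative to DMSO baseline.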

[6] = read-out: catalase (CAT), CAT (gene 847); assay: LTEA_HepaRG_CAT: Life Technologies and Expression Analysis (LTEA) Assay for catalase (CAT) using HepaRG (AID 2283452); details: mRNA level, 48 h; actives raise or lower the signal
Method in brief: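 HepaRG cells in serum-free induction medium, 0.5% DMSO vehicle, exposed 48 h in duplicate over 8 half-log concentrations from 100 uM. CAT mRNA measured by qRT-PCR, normalized to ACTB, GAPDH, POLR2A; bidirectional fit versus DMSO.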

[7] = read-out: flavin-containing dimethylaniline monooxygenases 3 (FMO3), FMO3 (gene 2328); assay: LTEA_HepaRG_FMO3: Life Technologies and Expression Analysis (LTEA) Assay for flavin-containing dimethylaniline monooxygenases 3 (FMO3) using HepaRG (AID 2283453); details: mRNA level, 48 h; actives raise or lower the signal;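 on AC50: differentiated human HepaRG liver cells in serum-free induction medium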
Method in brief: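 FMO3 transcript quantified by TaqMan qRT-PCR against three housekeeping genes after 48 h chemical exposure of HepaRG cells. Eight-point half-log series, top 100 uM, 0.5% DMSO vehicle; phenobarbital 1mM induction control; up- or down-regulation fitted.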

[8] = read-out: Cytochrome P450 (CYP1A1), CYP1A1 (gene 1543); assay: LTEA_HepaRG_CYP1A1: Life Technologies and Expression Analysis (LTEA) Assay for Cytochrome P450 (CYP1A1) using HepaRG (AID 2283454); details: mRNA level, 48 h; actives raise or lower the signal
Method in brief: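 qRT-PCR read-out: CYP1A1 transcript normalized to three housekeeping genes, fitted bidirectionally against 0.5% DMSO vehicle baseline. Human HepaRG cells, 48 h chemical exposure, 8-point half-log series topping at 100 uM.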

[9] = read-out: CFLAR gene, CFLAR (gene 8837); assay: LTEA_HepaRG_CFLAR: Life Technologies and Expression Analysis (LTEA) Assay for CFLAR gene using HepaRG (AID 2283455); details: mRNA level, 48 h; actives raise or lower the signal
Method in brief: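 qRT-PCR read-out (Fluidigm/TaqMan) of CFLAR mRNA, normalized to three housekeeping genes, in differentiated human HepaRG cells after 48 h chemical exposure; 8-point half-log series from 100 uM in 0.5% DMSO; bidirectional curve fitting versus DMSO.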

[10] = read-out: Forkhead box O1 (FOXO1), FOXO1 (gene 2308); assay: LTEA_HepaRG_FOXO1: Life Technologies and Expression Analysis (LTEA) Assay for Forkhead box O1 (FOXO1) using HepaRG (AID 2283456); details: mRNA level, 48 h; actives raise or lower the signal
Method in brief: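 HepaRG, 48 h exposure, 8-pt half-log series from 100 uM in 0.5% DMSO, duplicates; Fluidigm qRT-PCR mRNA, housekeeping-normalised; bidirectional fit vs DMSO baseline.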

[11] = read-out: growth arrest and DNA damage 45 (GADD45A), GADD45A (gene 1647); assay: LTEA_HepaRG_GADD45A: Life Technologies and Expression Analysis (LTEA) Assay for growth arrest and DNA damage 45 (GADD45A) using HepaRG (AID 2283458); details: mRNA level, 48 h; actives raise or lower the signal
Method in brief: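 GADD45A expression was measured by TaqMan qRT-PCR against three housekeeping genes (ACTB, GAPDH, POLR2A) after 48 h treatment of HepaRG cells. Eight-point half-log series up to 100 uM in 0.5% DMSO, run in duplicate.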

[12] = read-out: ABC Transporter (ABCC3), ABCC3 (gene 8714); assay: LTEA_HepaRG_ABCC3: Life Technologies and Expression Analysis (LTEA) Assay for ABC Transporter (ABCC3) using HepaRG (AID 2283462); details: mRNA level, 48 h; actives raise or lower the signal
Method in brief: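 qRT-PCR read-out of ABCC3 transcript, normalized to three housekeeping genes (ACTB, GAPDH, POLR2A), after 48 h chemical exposure of human HepaRG cells. Eight half-log concentrations, highest 100 uM, in 0.5% DMSO; gain or loss fitted relative to DMSO baseline.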

[13] = read-out: ABC Transporter (ABCB11), ABCB11 (gene 8647); assay: LTEA_HepaRG_ABCB11: Life Technologies and Expression Analysis (LTEA) Assay for ABC Transporter (ABCB11) using HepaRG (AID 2283463); details: mRNA level, 48 h; actives raise or lower the signal
Method in brief: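 HepaRG, 48 h exposure, 8-pt half-log CRC top 100 uM, 0.5% DMSO vehicle, duplicates. Readout: TaqMan qRT-PCR of ABCB11 mRNA, housekeeping-normalized (ACTB/GAPDH/POLR2A). Bidirectional fit vs DMSO baseline.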

[14] = read-out: ABC Transporter (ABCC2), ABCC2 (gene 1244); assay: LTEA_HepaRG_ABCC2: Life Technologies and Expression Analysis (LTEA) Assay for ABC Transporter (ABCC2) using HepaRG (AID 2283464); details: mRNA level, 48 h; actives raise or lower the signal
Method in brief: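 qRT-PCR (TaqMan, Fluidigm array) read-out of ABCC2 mRNA, normalized to three housekeeping genes. Differentiated HepaRG cells were treated 48 h in serum-free induction medium with 8-point half-log series from 100 uM in 0.5% DMSO; curves fitted bidirectionally relative to DMSO.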

[15] = read-out: Broad substrate specificity ATP-binding cassette transporter ABCG2 (Homo sapiens) (UniProt Q9UNQ0); assay: LTEA_HepaRG_ABCG2: Life Technologies and Expression Analysis (LTEA) Assay for ABC Transporter (ABCG2) using HepaRG (AID 2283465); details: mRNA level, 48 h; actives raise or lower the signal
Method in brief: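 HepaRG, 48 h exposure, 8-pt half-log series from 100 uM, 0.5% DMSO vehicle, duplicates. Readout: ABCG2 transcript by qRT-PCR (Fluidigm array), housekeeping-normalized; bidirectional curve fit relative to DMSO baseline.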

[16] = read-out: Forkhead box O3 (FOXO3), FOXO3 (gene 2309); assay: LTEA_HepaRG_FOXO3: Life Technologies and Expression Analysis (LTEA) Assay for Forkhead box O3 (FOXO3) using HepaRG (AID 2283459); details: mRNA level, 48 h; actives raise or lower the signal
Method in brief: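 qRT-PCR readout of FOXO3 transcript, normalized to three housekeeping genes (ACTB, GAPDH, POLR2A); gain or loss fitted against 0.5% DMSO vehicle. HepaRG cells, 48 h chemical exposure, 8-point half-log series, top 100 uM.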

[17] = read-out: ABC Transporter (ABCB1), ABCB1 (gene 5243); assay: LTEA_HepaRG_ABCB1: Life Technologies and Expression Analysis (LTEA) Assay for ABC Transporter (ABCB1) using HepaRG (AID 2283460); details: mRNA level, 48 h; actives raise or lower the signal
Method in brief: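 HepaRG, 48 h exposure, 8-pt half-log series from 100 uM, 0.5% DMSO vehicle, duplicates. Readout: ABCB1 transcript by Fluidigm TaqMan qRT-PCR, housekeeping-normalized; bidirectional curve fit vs DMSO baseline.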

[18] = read-out: Cyclin D2 (CCND2), CCND2 (gene 894); assay: LTEA_HepaRG_CCND2: Life Technologies and Expression Analysis (LTEA) Assay for Cyclin D2 (CCND2) using HepaRG (AID 2283449); details: mRNA level, 48 h; actives raise or lower the signal;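 further: CCND2 transcript measured by TaqMan qRT-PCR and normalised to three housekeeping genes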
Method in brief: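 HepaRG, 48 h dosing, 8-pt half-log curve from 100 uM, 0.5% DMSO; duplicate wells. Readout: CCND2 transcript by microfluidic qRT-PCR, housekeeping-normalised; bidirectional fit vs DMSO baseline.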

Measured: AC50

Fatty acid synthase (Homo sapiens), sequence (P49327 whole entry, looked up): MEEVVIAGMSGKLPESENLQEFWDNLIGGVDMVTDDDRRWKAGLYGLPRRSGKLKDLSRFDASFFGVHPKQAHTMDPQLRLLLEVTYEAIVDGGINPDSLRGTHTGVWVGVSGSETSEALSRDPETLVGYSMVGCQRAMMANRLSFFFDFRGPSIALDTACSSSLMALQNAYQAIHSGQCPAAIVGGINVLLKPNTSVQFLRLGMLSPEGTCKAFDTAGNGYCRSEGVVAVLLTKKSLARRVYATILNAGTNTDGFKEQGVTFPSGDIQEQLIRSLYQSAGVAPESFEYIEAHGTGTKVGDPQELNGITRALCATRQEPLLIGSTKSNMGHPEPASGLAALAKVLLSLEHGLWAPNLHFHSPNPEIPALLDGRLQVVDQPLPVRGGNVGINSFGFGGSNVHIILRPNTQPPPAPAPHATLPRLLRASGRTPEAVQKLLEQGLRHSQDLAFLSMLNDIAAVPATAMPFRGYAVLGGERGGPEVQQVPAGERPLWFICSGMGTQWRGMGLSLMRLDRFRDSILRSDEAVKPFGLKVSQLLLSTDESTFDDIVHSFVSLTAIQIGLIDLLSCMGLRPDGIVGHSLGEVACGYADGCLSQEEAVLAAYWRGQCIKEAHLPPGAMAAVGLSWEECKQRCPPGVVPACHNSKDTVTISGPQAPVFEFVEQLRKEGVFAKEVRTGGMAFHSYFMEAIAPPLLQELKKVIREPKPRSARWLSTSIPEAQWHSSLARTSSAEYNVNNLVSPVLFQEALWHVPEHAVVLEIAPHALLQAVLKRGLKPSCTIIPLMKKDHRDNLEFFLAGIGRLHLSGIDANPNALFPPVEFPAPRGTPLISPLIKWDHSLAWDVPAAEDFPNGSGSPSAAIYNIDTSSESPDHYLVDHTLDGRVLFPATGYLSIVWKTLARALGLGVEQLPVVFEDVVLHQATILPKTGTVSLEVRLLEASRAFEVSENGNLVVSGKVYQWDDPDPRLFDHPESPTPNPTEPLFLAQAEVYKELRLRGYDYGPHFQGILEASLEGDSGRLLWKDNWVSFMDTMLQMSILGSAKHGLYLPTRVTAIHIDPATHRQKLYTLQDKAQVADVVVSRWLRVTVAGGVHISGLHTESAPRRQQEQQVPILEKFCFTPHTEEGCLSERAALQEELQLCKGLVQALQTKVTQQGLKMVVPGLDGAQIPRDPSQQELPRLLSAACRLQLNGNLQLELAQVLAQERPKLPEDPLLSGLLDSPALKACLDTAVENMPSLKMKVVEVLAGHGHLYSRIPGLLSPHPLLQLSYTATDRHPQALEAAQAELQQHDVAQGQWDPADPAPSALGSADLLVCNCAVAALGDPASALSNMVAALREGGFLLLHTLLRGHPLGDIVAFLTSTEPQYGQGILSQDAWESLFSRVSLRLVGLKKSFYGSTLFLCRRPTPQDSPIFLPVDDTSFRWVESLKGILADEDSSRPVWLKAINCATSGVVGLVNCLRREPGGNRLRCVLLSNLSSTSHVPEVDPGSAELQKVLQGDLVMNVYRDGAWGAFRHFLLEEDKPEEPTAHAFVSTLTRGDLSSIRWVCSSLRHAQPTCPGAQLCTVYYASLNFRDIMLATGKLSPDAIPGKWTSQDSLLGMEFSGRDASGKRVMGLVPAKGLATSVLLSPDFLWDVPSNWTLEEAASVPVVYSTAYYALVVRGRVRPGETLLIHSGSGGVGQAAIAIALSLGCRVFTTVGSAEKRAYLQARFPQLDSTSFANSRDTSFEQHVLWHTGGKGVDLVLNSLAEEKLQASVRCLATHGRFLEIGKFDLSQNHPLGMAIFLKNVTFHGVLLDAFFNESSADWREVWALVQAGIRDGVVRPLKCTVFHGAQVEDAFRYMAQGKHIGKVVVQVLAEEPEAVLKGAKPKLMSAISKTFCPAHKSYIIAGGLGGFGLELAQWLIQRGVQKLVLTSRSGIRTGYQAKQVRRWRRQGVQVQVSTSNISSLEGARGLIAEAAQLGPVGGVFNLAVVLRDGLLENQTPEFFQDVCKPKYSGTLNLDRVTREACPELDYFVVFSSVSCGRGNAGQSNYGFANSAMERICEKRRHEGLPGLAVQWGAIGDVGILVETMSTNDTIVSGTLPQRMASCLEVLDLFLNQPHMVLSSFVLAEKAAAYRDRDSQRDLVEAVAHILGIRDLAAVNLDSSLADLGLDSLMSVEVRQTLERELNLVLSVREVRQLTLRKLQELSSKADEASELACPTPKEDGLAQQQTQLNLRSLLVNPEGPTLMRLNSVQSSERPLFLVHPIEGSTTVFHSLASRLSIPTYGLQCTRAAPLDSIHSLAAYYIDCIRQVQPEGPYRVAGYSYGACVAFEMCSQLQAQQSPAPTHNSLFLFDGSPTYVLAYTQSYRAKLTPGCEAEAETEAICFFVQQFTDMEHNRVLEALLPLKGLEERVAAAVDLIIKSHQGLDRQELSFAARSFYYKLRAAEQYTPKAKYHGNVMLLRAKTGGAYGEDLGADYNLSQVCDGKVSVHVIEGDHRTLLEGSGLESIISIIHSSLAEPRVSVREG
Broad substrate specificity ATP-binding cassette transporter ABCG2 (Homo sapiens), sequence (Q9UNQ0 whole entry, looked up): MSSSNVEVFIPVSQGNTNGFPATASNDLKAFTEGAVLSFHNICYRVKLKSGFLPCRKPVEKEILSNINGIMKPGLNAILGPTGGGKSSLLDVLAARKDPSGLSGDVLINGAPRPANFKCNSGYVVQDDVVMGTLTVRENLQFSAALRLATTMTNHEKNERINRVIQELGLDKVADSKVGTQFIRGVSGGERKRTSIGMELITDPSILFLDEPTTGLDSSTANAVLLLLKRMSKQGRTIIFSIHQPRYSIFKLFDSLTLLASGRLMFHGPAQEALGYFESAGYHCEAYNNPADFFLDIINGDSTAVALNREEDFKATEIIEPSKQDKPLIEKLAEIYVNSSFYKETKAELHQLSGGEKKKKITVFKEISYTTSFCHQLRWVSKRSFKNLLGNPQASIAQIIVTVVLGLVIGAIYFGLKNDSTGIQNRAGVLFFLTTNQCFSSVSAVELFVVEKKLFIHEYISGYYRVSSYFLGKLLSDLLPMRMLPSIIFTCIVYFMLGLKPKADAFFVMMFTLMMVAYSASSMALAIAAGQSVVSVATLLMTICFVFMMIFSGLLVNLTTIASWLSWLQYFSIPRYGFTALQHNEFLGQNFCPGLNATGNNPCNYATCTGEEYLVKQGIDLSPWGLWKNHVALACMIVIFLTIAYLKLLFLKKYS

CCN(CC)c1nc(C)cc(OP(=S)(OC)OC)n1
active: [1] 45.8 µM | [3] 27.4 µM | [8] 31.1 µM | [14] 19.9 µM
not listed: [16] | [17] | [18]
inactive: all other assays above

O=C1C2CC=CCC2C(=O)N1SC(Cl)(Cl)Cl (stereo not drawn)
active: [3] 70.9 µM | [8] 38.8 µM | [10] 77.1 µM | [13] 57.6 µM
not listed: [9] | [18]
inactive: all other assays above

COP(=S)(OC)Oc1ccc([N+](=O)[O-])c(C)c1
active: [1] 2.59 µM | [8] 50 µM
not listed: [17]
inactive: all other assays above

Cn1c(-c2ccccc2)cc(-c2ccccc2)[n+]1C
inactive: [2] | [18] | [11] | [15]
active: [3] 11.7 µM | [4] 50 µM | [5] 75.6 µM | [6] 21.9 µM | [7] 50 µM | [8] 75 µM | [9] 82.3 µM | [10] 77.7 µM | [12] 2.67 µM | [13] 24.4 µM | [14] 62.6 µM
